# From PubChem BioAssay (EPA / NIEHS)
# Active and inactive are the calls of the source. The calls were made as follows: active = hit-call score of the fitted dose curve at least 0.9, where 1 is the maximum; inactive = score below 0.9.
# Key:
# [1] = read-out: C-C motif chemokine 2 (Homo sapiens) (UniProt P13500); assay: BSK_KF3CT_MCP1: BioMAP Diversity Plus: KF3CT Assay for Monocyte Chemoattractant Protein 1 (MCP1/CCL2) Biomarker Activity (AID 2283073); details: primary human keratinocytes with fibroblasts; actives raise or lower the signal
# Procedure, shortened: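 Human keratinocyte–foreskin fibroblast co-culture; MCP-1 measured by ELISA 24 h after dosing. Bidirectional fit vs DMSO; cytotoxicity tracked by SRB total protein in parallel cultures.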
# [2] = read-out: Matrix Metallopeptidase 9 (MMP9), MMP9 (gene 4318); assay: BSK_KF3CT_MMP9: BioMAP Diversity Plus: KF3CT Assay for Matrix Metallopeptidase 9 (MMP9) Biomarker Activity (AID 2283074); details: primary human keratinocytes with fibroblasts; actives raise or lower the signal;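 as to AC50: MMP9 protein level quantified by ELISA in the co-culture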
# Procedure, shortened: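 MMP-9 quantified by ELISA after 24 h chemical treatment of primary human skin keratinocyte/fibroblast co-cultures; gain or loss fitted against DMSO, with parallel SRB staining (0.1% SRB, 560 nm) for overt cytotoxicity.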
# [3] = read-out: urokinase plasminogen activator (uPA), PLAU (gene 5328); assay: BSK_KF3CT_uPA: BioMAP Diversity Plus: KF3CT Assay for urokinase plasminogen activator (uPA) Biomarker Activity (AID 2283075); details: primary human keratinocytes with fibroblasts; actives raise or lower the signal
# Procedure, shortened: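 ELISA read-out of uPA 24 h after dosing human skin keratinocytes co-cultured with foreskin fibroblasts. Signal change fitted both ways relative to DMSO; sulforhodamine B on parallel cultures marks overt cytotoxicity.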
# [4] = read-out: CD40, CD40 (gene 958); assay: BSK_LPS_CD40: BioMAP Diversity Plus: LPS Assay for CD40 Biomarker Activity (AID 2283076); details: primary human HUVEC with PBMC; actives raise or lower the signal
# Procedure, shortened: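 HUVEC plus PBMC co-culture stimulated with LPS; CD40 quantified by ELISA 24 h after compound dosing. Fitting was bidirectional relative to DMSO. SRB staining of parallel cultures flagged overt cytotoxicity.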
# [5] = read-out: E-selectin (Homo sapiens) (UniProt P16581); assay: BSK_LPS_Eselectin: BioMAP Diversity Plus: LPS Assay for Eselectin Biomarker Activity (AID 2283077); details: primary human HUVEC with PBMC; actives raise or lower the signal
# Procedure, shortened: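 Human umbilical vein endothelial cells co-cultured with PBMC under LPS stimulation; cell-surface E-selectin measured by ELISA 24 h after dosing. Change in either direction versus DMSO, with SRB total-protein staining in parallel cultures for cytotoxicity.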
# [6] = read-out: Interleukin-8 (IL8), CXCL8 (gene 3576); assay: BSK_LPS_IL8: BioMAP Diversity Plus: LPS Assay for Interleukin-8 (IL8) Biomarker Activity (AID 2283078); details: primary human HUVEC with PBMC; actives raise or lower the signal
# Procedure, shortened: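 Human umbilical vein endothelial cells co-cultured with PBMC, LPS-stimulated, exposed to compound for 24 h. IL-8 quantified by ELISA; fitted in both directions against DMSO, with SRB total-protein staining of parallel cultures for cytotoxicity.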
# [7] = BSK_LPS_SRB: Viability Assessment in the BioMAP Diversity Plus: LPS Assay (AID 2283079); details: primary human HUVEC with PBMC;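 also: total protein by sulforhodamine B absorbance as a cytotoxicity measure; measured one day after compound addition; fitted in both directions against DMSO so loss or gain of signal counts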
# Procedure, shortened: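 Co-culture of human umbilical vein endothelial cells and PBMC, read 24 h after dosing. Total protein by 0.1% SRB staining after 10% TCA fixation, absorbance at 560 nm; bidirectional fit against DMSO.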
# [8] = read-out: Interleukin-1 alpha (IL1a), IL1A (gene 3552); assay: BSK_LPS_IL1a: BioMAP Diversity Plus: LPS Assay for Interleukin-1 alpha (IL1a) Biomarker Activity (AID 2283080); details: primary human HUVEC with PBMC; actives raise or lower the signal
# Procedure, shortened: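 Human umbilical vein endothelial cells co-cultured with PBMC and stimulated with LPS; IL-1a measured by ELISA 24 h after dosing. Bidirectional fitting against DMSO; cytotoxicity checked by SRB staining in parallel cultures.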
# [9] = read-out: Monocyte Chemoattractant Protein-1 (MCP1), CCL2 (gene 6347); assay: BSK_LPS_MCP1: BioMAP Diversity Plus: LPS Assay for Monocyte Chemoattractant Protein-1 (MCP1) Biomarker Activity (AID 2283081); details: primary human HUVEC with PBMC; actives raise or lower the signal
# Procedure, shortened: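 Human umbilical vein endothelial cells co-cultured with PBMC, LPS-stimulated; secreted MCP-1 measured by ELISA 24 h after compound addition. Bidirectional curve fitting against DMSO baseline; SRB total-protein staining in parallel cultures for cytotoxicity.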
# [10] = BSK_LPS_PGE2: BioMAP Diversity Plus: LPS Assay for Prostaglandin E2 (PGE2) Biomarker Activity (AID 2283082); details: primary human HUVEC with PBMC; actives raise or lower the signal
# Procedure, shortened: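 Compounds were added to the LPS co-culture of endothelium and PBMC, and PGE2 was measured by ELISA after 24 h. Responses in either direction were fitted with DMSO as baseline.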
# [11] = read-out: Macrophage colony-stimulating factor (MCSF), CSF1 (gene 1435); assay: BSK_LPS_MCSF: BioMAP Diversity Plus: LPS Assay for Macrophage colony-stimulating factor (MCSF) Biomarker Activity (AID 2283083); details: primary human HUVEC with PBMC; actives raise or lower the signal
# Procedure, shortened: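 HUVEC–PBMC co-culture, M-CSF measured by ELISA 24 h after chemical dosing. Fitted in both directions relative to DMSO as negative control; overt cytotoxicity assessed by SRB total-protein staining in parallel cultures.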
# [12] = read-out: Tissue Factor, F3 (gene 2152); assay: BSK_LPS_TissueFactor: BioMAP Diversity Plus: LPS Assay for Tissue Factor Biomarker Activity (AID 2283084); details: primary human HUVEC with PBMC; actives raise or lower the signal
# Procedure, shortened: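 Human umbilical vein endothelial cells co-cultured with PBMC were dosed with compound. Cell-surface CD142 was measured by ELISA 24 h later. Activity was fitted bidirectionally against DMSO, with SRB total-protein staining in parallel cultures for cytotoxicity.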
# [13] = read-out: Tumor necrosis factor (Homo sapiens) (UniProt P01375); assay: BSK_LPS_TNFa: BioMAP Diversity Plus: LPS Assay for Tumour Necrosis Factor alpha (TNFa) Biomarker Activity (AID 2283085); details: primary human HUVEC with PBMC; actives raise or lower the signal
# Procedure, shortened: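 Cells (umbilical vein endothelium plus peripheral blood mononuclear cells) were dosed with chemical, incubated 24 h, then TNFa was quantified by ELISA; values derive from bidirectional fitting with DMSO as baseline.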
# [14] = read-out: Vascular cell adhesion molecule 1 (VCAM1), VCAM1 (gene 7412); assay: BSK_LPS_VCAM1: BioMAP Diversity Plus: LPS Assay for Vascular cell adhesion molecule 1 (VCAM1) Biomarker Activity (AID 2283086); details: primary human HUVEC with PBMC; actives raise or lower the signal
# Procedure, shortened: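 Cells are dosed in an LPS-stimulated endothelial/mononuclear co-culture and, after 24 h, VCAM-1 is quantified by ELISA. Activity in either direction is fitted relative to the DMSO negative control.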
# [15] = read-out: CD38, CD38 (gene 952); assay: BSK_SAg_CD38: BioMAP Diversity Plus: SAg Assay for CD38 Biomarker Activity (AID 2283087); details: primary human HUVEC with PBMC; actives raise or lower the signal
# Procedure, shortened: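 CD38 quantified by ELISA (fluorescence) in a superantigen-activated endothelial cell–PBMC co-culture at 24 h post-dose. Activity fitted in both directions relative to DMSO; parallel SRB and Alamar Blue cytotoxicity read-outs.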
# [16] = read-out: CD40, CD40 (gene 958); assay: BSK_SAg_CD40: BioMAP Diversity Plus: SAg Assay for CD40 Biomarker Activity (AID 2283088); details: primary human HUVEC with PBMC; actives raise or lower the signal
# Procedure, shortened: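 HUVEC plus PBMC co-culture, superantigen-activated, with CD40 read by ELISA 24 h after dosing. Curves fitted in both directions against DMSO. Overt cytotoxicity checked by parallel SRB total-protein staining.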
# [17] = read-out: CD69, CD69 (gene 969); assay: BSK_SAg_CD69: BioMAP Diversity Plus: SAg Assay for CD69 Biomarker Activity (AID 2283089); details: primary human HUVEC with PBMC; actives raise or lower the signal;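 as to AC50: cell surface CD69 protein quantified by ELISA with fluorescence detection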
# Procedure, shortened: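 Primary human vascular co-culture (umbilical vein endothelium with peripheral blood mononuclear cells) exposed to test chemical for 24 h. CD69 levels quantified by fluorescence ELISA; DMSO served as negative control for bidirectional fitting.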
# [18] = read-out: Monocyte Chemoattractant Protein-1 (MCP1), CCL2 (gene 6347); assay: BSK_SAg_MCP1: BioMAP Diversity Plus: SAg Assay for Monocyte Chemoattractant Protein-1 (MCP1) Biomarker Activity (AID 2283090); details: primary human HUVEC with PBMC; actives raise or lower the signal
# Procedure, shortened: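 Values derive from bidirectional fitting of ELISA-measured MCP1 against DMSO controls. Readings were taken 24 h after dosing human vascular endothelial cells co-cultured with peripheral blood mononuclear cells under superantigen stimulation.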
# [19] = read-out: E-selectin (Homo sapiens) (UniProt P16581); assay: BSK_SAg_Eselectin: BioMAP Diversity Plus: SAg Assay for Eselectin Biomarker Activity (AID 2283091); details: primary human HUVEC with PBMC; actives raise or lower the signal
# Procedure, shortened: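 Human umbilical vein endothelial cells co-cultured with peripheral blood mononuclear cells, SAg system. E-selectin is measured by ELISA 24 h after dosing and fitted bidirectionally against DMSO. Cytotoxicity is checked by SRB staining of parallel cultures.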
# [20] = read-out: Monokine induced gamma interferon (MIG), CXCL9 (gene 4283); assay: BSK_SAg_MIG: BioMAP Diversity Plus: SAg Assay for Monokine induced gamma interferon (MIG) Biomarker Activity (AID 2283092); details: primary human HUVEC with PBMC; actives raise or lower the signal
# Procedure, shortened: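 Endothelial cells and PBMC were co-cultured, exposed to test chemicals, and sampled 24 h later. MIG was measured by ELISA, and responses were fitted in both directions relative to DMSO.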
# Tumor necrosis factor (Homo sapiens), sequence (P01375 whole entry, looked up): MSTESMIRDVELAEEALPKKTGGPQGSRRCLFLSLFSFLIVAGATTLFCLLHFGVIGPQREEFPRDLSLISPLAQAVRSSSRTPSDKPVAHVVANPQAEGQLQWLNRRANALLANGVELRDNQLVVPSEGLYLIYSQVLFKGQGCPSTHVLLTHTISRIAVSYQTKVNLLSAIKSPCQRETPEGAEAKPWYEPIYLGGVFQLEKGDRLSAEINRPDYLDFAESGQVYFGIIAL
# E-selectin (Homo sapiens), sequence (P16581 whole entry, looked up): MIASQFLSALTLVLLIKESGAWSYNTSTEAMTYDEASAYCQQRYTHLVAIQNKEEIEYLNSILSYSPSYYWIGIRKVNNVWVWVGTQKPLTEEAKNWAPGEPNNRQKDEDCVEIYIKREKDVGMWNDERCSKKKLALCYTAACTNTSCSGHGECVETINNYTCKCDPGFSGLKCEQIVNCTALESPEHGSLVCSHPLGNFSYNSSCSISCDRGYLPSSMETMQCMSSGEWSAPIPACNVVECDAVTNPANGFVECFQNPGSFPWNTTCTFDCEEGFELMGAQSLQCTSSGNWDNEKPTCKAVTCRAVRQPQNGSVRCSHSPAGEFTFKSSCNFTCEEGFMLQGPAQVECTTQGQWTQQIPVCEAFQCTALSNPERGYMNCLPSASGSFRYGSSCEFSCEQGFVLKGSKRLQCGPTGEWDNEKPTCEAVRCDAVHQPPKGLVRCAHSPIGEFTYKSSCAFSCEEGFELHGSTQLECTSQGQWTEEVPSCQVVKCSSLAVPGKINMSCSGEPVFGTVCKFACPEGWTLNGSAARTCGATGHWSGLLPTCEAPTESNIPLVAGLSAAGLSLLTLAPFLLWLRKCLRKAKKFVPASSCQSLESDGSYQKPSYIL
smiles,measurement,setting,value
S=P(N1CC1)(N1CC1)N1CC1,outcome,[1],inactive
same,outcome,[2],inactive
same,outcome,[3],inactive
same,outcome,[4],inactive
same,outcome,[5],inactive
same,outcome,[6],inactive
same,outcome,[7],inactive
same,outcome,[8],inactive
same,outcome,[9],inactive
same,outcome,[10],inactive
same,outcome,[11],inactive
same,outcome,[12],inactive
same,outcome,[13],inactive
same,outcome,[14],inactive
same,outcome,[15],inactive
same,outcome,[16],inactive
same,outcome,[17],inactive
same,outcome,[18],inactive
same,outcome,[19],inactive
same,outcome,[20],inactive
COCc1nnc(-c2ccc[n+]([O-])c2)n1-c1c(Cl)c(Cl)cc2[nH]c(=O)c(=O)[nH]c12,outcome,[1],inactive
same,outcome,[2],inactive
same,outcome,[3],inactive
same,outcome,[4],inactive
same,outcome,[5],inactive
same,outcome,[6],inactive
same,outcome,[7],inactive
same,outcome,[8],inactive
same,outcome,[9],inactive
same,outcome,[10],inactive
same,outcome,[11],inactive
same,outcome,[12],inactive
same,outcome,[13],inactive
same,outcome,[14],inactive
same,outcome,[15],inactive
same,outcome,[16],inactive
same,outcome,[17],inactive
same,outcome,[18],inactive
same,outcome,[19],inactive
same,outcome,[20],inactive
CC1(C)C(=O)N(Cl)C(=O)N1Cl,outcome,[1],inactive
same,outcome,[2],inactive
same,outcome,[3],inactive
same,outcome,[4],inactive
same,outcome,[5],inactive
same,outcome,[6],inactive
same,outcome,[7],inactive
same,outcome,[8],inactive
same,outcome,[9],inactive
same,outcome,[10],inactive
same,outcome,[11],inactive
same,outcome,[12],inactive
same,outcome,[13],inactive
same,outcome,[14],inactive
same,outcome,[15],inactive
same,outcome,[16],inactive
same,outcome,[17],inactive
same,outcome,[18],inactive
same,outcome,[19],inactive
same,outcome,[20],inactive
CC(C)C(=O)Nc1ccc([N+](=O)[O-])c(C(F)(F)F)c1,outcome,[1],inactive
same,outcome,[2],inactive
same,outcome,[3],inactive
same,outcome,[4],inactive
same,outcome,[5],inactive
same,outcome,[6],inactive
same,outcome,[7],inactive
same,outcome,[8],inactive
same,outcome,[9],inactive
same,outcome,[10],inactive
same,outcome,[11],inactive
same,outcome,[12],inactive
same,outcome,[13],inactive
same,outcome,[14],inactive
same,AC50,[15],14.7 µM (active)
same,outcome,[16],inactive
same,AC50,[17],20 µM (active)
same,outcome,[18],inactive
same,outcome,[19],inactive
same,outcome,[20],inactive
COc1cc(C(C)C)c2c(c1)S(=O)(=O)N(COc1cc(=O)n3cccc(OCCN4CCCCC4)c3n1)C2=O,AC50,[1],2.78 µM (active)
same,AC50,[2],7.75 µM (active)
same,outcome,[3],inactive
same,AC50,[4],6.39 µM (active)
same,AC50,[5],8.03 µM (active)
same,outcome,[6],inactive
same,outcome,[7],inactive
same,outcome,[8],inactive
same,outcome,[9],inactive
same,outcome,[10],inactive
same,AC50,[11],5 µM (active)
same,outcome,[12],inactive
same,outcome,[13],inactive
same,AC50,[14],6.02 µM (active)
same,outcome,[15],inactive
same,AC50,[16],5 µM (active)
same,AC50,[17],5 µM (active)
same,AC50,[18],5 µM (active)
same,AC50,[19],5 µM (active)
same,outcome,[20],inactive
Cc1ccc(S(=O)(=O)NC(=O)NN2CCCCCC2)cc1,outcome,[1],inactive
same,outcome,[2],inactive
same,outcome,[3],inactive
same,outcome,[4],inactive
same,outcome,[5],inactive
same,outcome,[6],inactive
same,outcome,[7],inactive
same,outcome,[8],inactive
same,outcome,[9],inactive
same,outcome,[10],inactive
same,outcome,[11],inactive
same,outcome,[12],inactive
same,outcome,[13],inactive
same,outcome,[14],inactive
same,outcome,[15],inactive
same,outcome,[16],inactive
same,outcome,[17],inactive
same,outcome,[18],inactive
same,outcome,[19],inactive
same,outcome,[20],inactive
CCCCN1C(=O)[C@@H]([C@H](O)C2CCCCC2)NC(=O)C12CCN(Cc1ccc(Oc3ccc(C(=O)O)cc3)cc1)CC2,outcome,[1],inactive
same,outcome,[2],inactive
same,outcome,[3],inactive
same,outcome,[4],inactive
same,outcome,[5],inactive
same,outcome,[6],inactive
same,outcome,[7],inactive
same,outcome,[8],inactive
same,outcome,[9],inactive
same,outcome,[10],inactive
same,outcome,[11],inactive
same,outcome,[12],inactive
same,outcome,[13],inactive
same,outcome,[14],inactive
same,outcome,[15],inactive
same,outcome,[16],inactive
same,outcome,[17],inactive
same,outcome,[18],inactive
same,outcome,[19],inactive
same,outcome,[20],inactive
